# Only some compounds are listed: those with a hit (about 14% of all), similar ones and a draw of the others.
# LmPK inhibitor: LmPK (Leishmania mexicana) enzyme inhibition; Q27686; purified LmPK, Kinase-Glo ATP luminescence, 1 h; 290,000 tested, 0.37% active; Potency, µM (series often up to 57.5 µM), for the others: at the highest dose activity change, negative = inhibition, usual class: inhibitors; AID 1721; note: potency is the fitted concentration of half-maximal effect; % is set by controls: 0 for no effect and ±100 for the full control effect
#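 qHTS format; LmPK 0.1 nM; substrates PEP 0.5 mM and ADP 0.1 mM. One-hour room-temperature incubation, then coupled luciferase luminescence; 0.5 nM enzyme wells mark activation.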
# CHX counter: counter-screen hit for Shiga toxin inhibitors, cycloheximide. cell reporter, cycloheximide protein synthesis inhibition counterscreen. AID 2314. 300,000 tested, 12% active. max response, %; in the data active = max response mostly above about 13%, no sharp cut-off; inactive = mostly below about 14%; note: read at 38.3 µM for the half of the compounds with a filed dose; 0% is about no effect
# NS1 inh: influenza NS1 inhibition; Potency, µM (doses to about 46.1 µM), for inactives: at the highest dose activity, positive = more growth; 270,000 tested, 0.4% active; AID 2326; calls by dose curve; note: potency is the fitted concentration of half-maximal effect; actives are rising curves; nearly all actives have a fitted effect of over 50% in size
#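 S. cerevisiae expressing influenza A NS1, grown in glucose, washed, then diluted 1:100 into pH 6.0 -URA galactose medium with 23 nl compound. Growth recovery read as OD600; NS1-free strain serves as control.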
# FBPA Giardia inh: Giardia lamblia aldolase inhibition. A8B2U2. purified Giardia FBPA. Potency, µM (series often up to 59.6 µM), for the others: at the top dose activity, negative = inhibition, most hits filed as inhibitors. 290,000 tested, 0.71% active. AID 2451; note: potency is the fitted concentration of half-maximal effect; % is set by controls: 0 for no effect and ±100 for the full control effect; nearly all actives have a fitted effect of over 55% in size
# Target sequence (A8B2U2 whole entry, looked up): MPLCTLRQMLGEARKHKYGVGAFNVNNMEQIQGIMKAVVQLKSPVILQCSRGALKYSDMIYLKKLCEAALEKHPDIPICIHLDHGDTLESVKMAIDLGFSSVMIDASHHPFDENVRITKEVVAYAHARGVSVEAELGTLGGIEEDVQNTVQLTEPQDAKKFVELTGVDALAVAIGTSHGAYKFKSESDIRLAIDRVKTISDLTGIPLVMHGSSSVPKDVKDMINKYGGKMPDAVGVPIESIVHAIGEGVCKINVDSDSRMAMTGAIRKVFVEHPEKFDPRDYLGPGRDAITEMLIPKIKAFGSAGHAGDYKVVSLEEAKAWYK
#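 Giardia FBPA (40 nM reagent) was preincubated 10 min at RT with compound (up to 57.5 uM final), then substrate plus GAPDH/TPI/NAD/arsenate coupling system with diaphorase/resazurin was added; resorufin fluorescence (525/598 nm) was read after 20 min.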
# Shiga inhibitor: inhibitors of Shiga toxin in Vero cells; Vero cells, Shiga toxin protein synthesis inhibition reporter; inhibition, % at 38.7 µM; 290,000 tested, 9.2% active; in the data active = inhibition mostly above about 28%, no sharp cut-off; inactive = mostly below about 43%; note: 0% is about no effect
# An asterisk follows results filed as active; ? = inconclusive; · = no result given. Unless noted, calls come from the whole dose curve; as a rule, active = well fitted curve in the direction sought with a large enough effect; inconclusive = small, poorly fitted or top-dose-only effect, or another doubt; inactive = no such curve, though single readings can be large; an effect the other way counts as inactive or inconclusive.
SMILES,LmPK inhibitor,CHX counter,NS1 inh,FBPA Giardia inh,Shiga inhibitor
O=C(NN=C1CCN(Cc2ccccc2)CC1)c1ccccc1O,4%,22*,·,-11%,35*
CCCCNC(=O)NS(=O)(=O)c1ccc(C(=O)O)cc1,·,-4,·,-1%,-10
CNCCCOc1ccc2c(c1)CCC2,-14%,21*,5%,?,76
O=C(Nc1ccc(-c2nc3cc(NC(=O)c4cccs4)ccc3o2)cc1)c1cccs1,-8%,0,20%,8%,-1
O=[N+]([O-])c1ccc(S(=O)(=O)N2CCN=C2SCc2ccc(F)cc2)cc1,2%,17,4%,·,-12
CC(=O)OC1CCC2(C)C3CC(=O)C4(C)C(CC5OC6(CCC(C)CO6)C(C)C54)C3CC[C@H]2C1 (some centres undefined),·,·,·,0%,·
O=C(NNC(=O)c1ccccc1F)c1ccco1,0%,14,3%,1%,40*
COC(=O)c1cccc(Cn2c(Cl)c(/C=N/NC(=O)c3ccccc3Cl)sc2=O)c1,0%,-4,16%,-4%,-8
C[N+](C)(C)c1ncnc2c1ncn2[C@@H]1C[C@H](O)[C@@H](CO)O1,·,·,0%,·,·
CC(=O)c1ccc(NC(=S)NCc2ccco2)cc1,1%,36*,1%,-1%,58*
COc1cccc(C(=O)Nc2ccccc2)c1,?,35*,-145%,4%,64*
O=C(CN(Cc1ccccc1)S(=O)(=O)c1ccc(Br)cc1)NCc1ccco1,3%,15,-1%,-20%,25*
COc1ccc(C2CC(c3ccccc3)=NN2C(=O)CN2N=NC3C(=O)N(c4cccc(F)c4)C(=O)C32)cc1 (centres undefined),1%,11*,24%,-2%,-9
CC12CCC(C(=O)n3c1nc1ccccc13)C2(C)C (centres undefined),-4%,-2,-9%,8%,-11
CC(=O)Nc1ccc(S(=O)(=O)Nc2nnc(CC(C)(C)C)s2)cc1,14%,22*,2%,-4%,76*
Cc1nc(NC(=O)c2ccccc2)sc1C1(C)CC(c2c(Cl)cccc2Cl)=NO1 (centres undefined),4%,2,9%,-11%,4
CC1CN(C(=O)COC(=O)c2ccc(C#N)cc2)CC(C)O1 (centres undefined),-2%,-8,7%,-4%,4
O=C(Nc1ccc2c(c1)OCCO2)c1cccc(Cl)c1Cl,0%,43*,-26%,-1%,93*
NC(=O)c1ccccc1NC(=O)c1ccc2c(c1)OCO2,-20%,41*,-22%,-1%,55*
COc1ccc(-c2ccnc3nc(-n4cccc4)nn23)cc1,7%,-2,?,16%,-9
Cc1ccc(CSc2nc3ccncc3[nH]2)cc1,?,15,-5%,-13%,-3
Cc1ccc(C(=O)Nc2cccc(C(=O)NCc3ccccc3)c2)o1,-2%,-2,-47%,-2%,21
CN1CCN(c2ncnc3ccc(-c4ccoc4)cc23)CC1,·,·,·,-4%,·
O=C(NC1=NCCS1)c1cc2ccccc2o1,?,18*,-48%,-8%,17
CCNC(=S)N/N=C(\C)c1cc2ccccc2o1,1%,18*,3%,-1%,10
SMILES,LmPK inhibitor,CHX counter,NS1 inh,FBPA Giardia inh,Shiga inhibitor
CCC1=C2CC[C@H]3C(=O)N(CC)C(=O)[C@H]3[C@H]2[C@@]2(C)C(=NCCc3c[nH]c4ccccc34)OC(=O)N2C1=O,·,·,·,3%,·
Cn1c(CN2CCCC2)nc2cc(NC(=O)c3ccc(Cl)cc3)ccc21,0%,35*,·,-22%,42*
Cc1cccc(NC(=O)NCCN2CCN(c3ccccc3)CC2)c1C,0%,-2,-1%,4%,-8
CCOC(=O)c1nn(-c2ccc([N+](=O)[O-])cc2)cc1O,0%,31*,0%,-2%,46*
COCCNC(=O)[C@@]1(C)C=C[C@@H](Cc2ccccc2)N1C(=O)c1ccccc1,1%,21*,-11%,4%,28*
COc1ccc2oc(=O)c(C(C)=O)cc2c1,-3%,-2,3%,1%,-2
CC(C)(CC(=O)Nc1ccccc1)C(=O)O,·,·,-1%,·,·
COc1ccc(-n2c(=S)[nH]c3cc(C(=O)Nc4ccc(F)cc4)ccc3c2=O)c(OC)c1,-8%,-5,13%,9%,-6
Cc1ccn2cc(C(=O)Nc3nnc(C)s3)nc2c1,2%,2,-4%,18%,35
O=c1[nH]c(-c2ccccn2)nc2sc(-c3ccccc3)cc12,4%,49*,·,?,118*
CC(c1cccs1)N(C)Cc1nc(CCc2ccccc2)no1 (centres undefined),-6%,17,3%,2%,37*
Cc1onc(-c2c(F)cccc2Cl)c1C(=O)Nc1nc2c(s1)CCCC2,2%,6,1%,-3%,4
Oc1ccc(Br)cc1-c1n[nH]c(=S)n1Cc1ccccc1,-15%,2,-12%,27%,-2
N#C/C(=C/c1ccc([N+](=O)[O-])cc1)C(=O)Nc1ccccc1O,-1%,62*,-10%,-14%,74*
Nc1c(-c2ccccc2)cnn1-c1cccc(Cl)c1,?,51*,-10%,1%,82*
Cc1ccccc1Nc1nc(-c2sc(NC(=O)c3cccc(Cl)c3)nc2C)cs1,1%,19*,21%,-17%,44
CCOC(=O)c1c(N)sc2c1CCN(Cc1ccccc1)C2,·,10,·,18µM*,11
Cc1ccc2oc(=O)n(CCOc3ccccc3)c2c1,-4%,35*,-11%,2%,39*
C=CCOc1c(Br)cc(CNc2ccc(NC(=O)CCC)cc2)cc1OCC,0%,3,-26%,1%,12
O=C(CSc1ncccn1)Nc1cc(Cl)ccc1[N+](=O)[O-],7%,23*,·,6%,19
CSc1ccccc1NC(=O)c1ccc(CN2CCOCC2)cc1,-2%,13*,·,5%,52*
COc1ccc(OC(=O)c2cc3ccccc3o2)cc1,-3%,16,-8%,1%,48
CCCCCCc1nc(C(N)=O)c2[nH]c(=O)n(-c3ccccc3F)c2n1,3%,8,12%,-4%,-3
Cc1cc(Cl)ccc1Oc1nccc(N(C)C)c1C#N,2%,14*,10%,5%,21
Cc1ccc(NC(=S)N(Cc2cccc(Br)c2)CC2CCC(C(=O)O)CC2)cc1Cl (centres undefined),10%,9,·,7%,-13
SMILES,LmPK inhibitor,CHX counter,NS1 inh,FBPA Giardia inh,Shiga inhibitor
CCOC(=O)c1ccc(NC(=S)Nc2ccccn2)cc1,4%,27*,?,-7%,40*
CN(Cc1nccs1)C(=O)C1CCC(=O)N(Cc2ccccc2F)C1 (centres undefined),6%,10,1%,-2%,-12
O=C(Cc1ccc(Br)cc1)NNC(=O)Nc1ccc(Cl)cc1,-1%,-1,5%,4%,18
O=c1c2ccccc2nc(-c2ccco2)n1/N=C/c1ccco1,-3%,16*,-12%,-4%,55
CC(/C=C/c1ccccc1)=N\NC(=O)c1ccc2c(c1)OCCO2,-3%,50*,-17%,3%,48*
CCc1ccc(C(=O)/C=C/NCc2ccc(F)cc2)cc1,2%,19*,-29%,5%,49
Cc1ccc2nc(NC(=O)c3ccc(NS(=O)(=O)c4cccs4)cc3)sc2c1,-3%,29*,-13%,3%,15
O=C(Nc1ccc(S(=O)(=O)N2CCc3ccccc32)cc1)c1ccc2c(c1)OCO2,-2%,31*,-67%,2%,36*

# Assay outcomes from PubChem BioAssay.
